{"source": "ChEMBL document CHEMBL1961873", "about": "“Compounds: GSK PKIS; Assays: Nanosyn kinase panel” (2012)", "data": [{"system": "Epidermal growth factor receptor (Homo sapiens), P00533 [L858R,T790M]", "sequence (P00533 whole entry T790M/L858R, looked up)": "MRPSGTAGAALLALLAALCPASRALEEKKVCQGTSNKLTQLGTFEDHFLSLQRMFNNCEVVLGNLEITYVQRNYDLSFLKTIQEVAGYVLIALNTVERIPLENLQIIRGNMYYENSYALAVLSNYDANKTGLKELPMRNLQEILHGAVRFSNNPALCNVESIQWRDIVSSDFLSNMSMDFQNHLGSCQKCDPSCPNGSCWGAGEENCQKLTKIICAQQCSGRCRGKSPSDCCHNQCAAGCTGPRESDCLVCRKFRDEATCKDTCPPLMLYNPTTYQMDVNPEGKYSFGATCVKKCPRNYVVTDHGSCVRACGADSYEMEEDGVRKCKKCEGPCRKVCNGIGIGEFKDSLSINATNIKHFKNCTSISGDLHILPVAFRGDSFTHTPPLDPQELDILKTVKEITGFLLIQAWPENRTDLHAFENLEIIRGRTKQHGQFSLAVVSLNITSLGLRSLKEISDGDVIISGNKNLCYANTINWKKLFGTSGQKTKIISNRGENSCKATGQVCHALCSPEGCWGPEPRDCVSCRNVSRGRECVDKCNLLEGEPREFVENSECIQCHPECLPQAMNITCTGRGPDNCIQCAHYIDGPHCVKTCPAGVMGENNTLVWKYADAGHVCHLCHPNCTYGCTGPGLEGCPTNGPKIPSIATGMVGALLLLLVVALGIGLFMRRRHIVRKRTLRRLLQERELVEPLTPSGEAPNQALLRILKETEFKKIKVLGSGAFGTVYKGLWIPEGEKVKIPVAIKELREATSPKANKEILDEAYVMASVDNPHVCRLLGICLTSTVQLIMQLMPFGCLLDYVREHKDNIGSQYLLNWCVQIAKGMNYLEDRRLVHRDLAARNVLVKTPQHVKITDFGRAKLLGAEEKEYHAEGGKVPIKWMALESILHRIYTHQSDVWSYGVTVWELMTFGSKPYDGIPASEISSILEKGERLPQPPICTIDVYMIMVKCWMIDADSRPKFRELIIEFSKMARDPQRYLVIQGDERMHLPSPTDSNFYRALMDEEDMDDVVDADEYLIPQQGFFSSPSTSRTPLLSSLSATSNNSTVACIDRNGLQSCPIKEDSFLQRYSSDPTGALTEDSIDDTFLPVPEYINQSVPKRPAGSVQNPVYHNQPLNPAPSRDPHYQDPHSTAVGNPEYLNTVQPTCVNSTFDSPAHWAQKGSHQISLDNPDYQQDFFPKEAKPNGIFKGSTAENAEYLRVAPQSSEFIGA", "settings": "at 1 µM", "units": {"inhibition": "%"}, "values": [{"smiles": "C[C@@H](Oc1cc(-n2cnc3ccc(OCC4CCN(C)CC4)cc32)sc1C(N)=O)c1ccccc1C(F)(F)F", "inhibition": 18.6}, {"smiles": "Cc1cc(O)cc(C)c1/C=C/c1cncc(C(=O)N(C)C)c1", "inhibition": -0.26}, {"smiles": "c1ccc(Nc2ncc(-c3ccccc3)o2)cc1", "inhibition": 3.56}, {"smiles": "COc1ccc(-c2nn3ncccc3c2-c2ccnc(Nc3cccc(C(F)(F)F)c3)n2)cc1", "inhibition": 7.35}, {"smiles": "Cc1ccc(NC(=O)CC2CC2)cc1-c1ccc(C(=O)NCC2CC2)cc1", "inhibition": 0.35}, {"smiles": "COC(=O)c1ccc2c(c1)C(=Cc1cc(Br)c(O)c(Br)c1)C(=O)N2", "inhibition": 2.81}, {"smiles": "Cc1ccc2c(-c3ccnc(Nc4ccc5c(c4)OCCO5)n3)c(-c3ccc(C(F)(F)F)cc3)nn2n1", "inhibition": 2.06}, {"smiles": "COc1cc(/C=N/Nc2ncnc3c2cnn3C(C)C)ccc1O", "inhibition": 2.31}, {"smiles": "Nc1ccc(C#Cc2cncnc2Nc2ccc(OCc3cccc(F)c3)c(Cl)c2)cc1", "inhibition": 0.42}, {"smiles": "ON=C1CCc2cc(-c3nc(C4CCNCC4)[nH]c3-c3ccncc3)ccc21", "inhibition": 0.18}, {"smiles": "COc1cccc(-n2ncc3c(N/N=C/c4ccc(C)cc4)ncnc32)c1", "inhibition": 2.55}, {"smiles": "CCS(=O)(=O)c1ccc(OC)c(Nc2ncc(-c3cccc(OC)c3)o2)c1", "inhibition": 0.18}, {"smiles": "CC(C)c1ccc2c(c1)NC(=O)/C2=N/Nc1ccc(S(N)(=O)=O)cc1", "inhibition": -2.16}, {"smiles": "Cc1cc(Cl)cc2c1NC(=O)C2=NNc1ccc(S(N)(=O)=O)cc1", "inhibition": 2.83}, {"smiles": "CC(C)c1ccc(Nc2nccc(-c3cnn4ncccc34)n2)cc1", "inhibition": 2.24}, {"smiles": "N#Cc1cccc(Nc2nccc(-c3cnn4ncccc34)n2)c1", "inhibition": 9.41}, {"smiles": "Oc1cccc(-c2nc(-c3ccccc3)[nH]c2-c2ccncc2)c1", "inhibition": 4.01}, {"smiles": "CN1CCN(C(=O)c2ccc(NC(=O)Nc3ccc(N(C)c4ccnc(Nc5ccc(CS(C)(=O)=O)cc5)n4)cc3)cc2)CC1", "inhibition": 2.86}, {"smiles": "COC(=O)Nc1nc2cc(Oc3ccc(NC(=O)Nc4cccc(Br)c4)cc3)ccc2[nH]1", "inhibition": -0.25}, {"smiles": "COc1cccc(-n2ncc3c(N/N=C/c4ccc(S(C)(=O)=O)cc4)ncnc32)c1", "inhibition": 5.78}, {"smiles": "NS(=O)(=O)c1ccc(NC=C2C(=O)Nc3ccc4ncsc4c32)cc1", "inhibition": 9.63}, {"smiles": "CS(=O)(=O)CCNCc1nc(-c2ccc3ncnc(Nc4ccc(OCc5cccc(C(F)(F)F)c5)cc4)c3c2)cs1", "inhibition": -3.57}, {"smiles": "C[C@@H](Oc1cc(-n2cnc3ccc(OC[C@@H](O)CO)cc32)sc1C(N)=O)c1ccccc1Cl", "inhibition": -0.33}, {"smiles": "NS(=O)(=O)c1ccc(-c2cc3ccncc3cc2OCc2ccccc2)cc1", "inhibition": 2.39}, {"smiles": "NS(=O)(=O)c1ccc(Nc2cc(-c3cccc(O)c3)n[nH]2)cc1", "inhibition": 3.61}, {"smiles": "Cc1ccc(Nc2ccnc(Nc3cccc(C(N)=O)c3)n2)cc1O", "inhibition": 5.38}, {"smiles": "COc1cccc(-n2nc(C)c3c(N/N=C(\\C)c4ccncc4)ncnc32)c1", "inhibition": -1.32}, {"smiles": "CCn1c(-c2nonc2N)nc2ccc(F)cc21", "inhibition": 6.82}, {"smiles": "COc1cc2ncn(-c3cc(OCc4ccccc4S(C)(=O)=O)c(C#N)s3)c2cc1OC", "inhibition": 62.5}, {"smiles": "COc1cc2ncnc(Nc3ccc(C)c(O)c3)c2cc1OC", "inhibition": 13.5}, {"smiles": "NS(=O)(=O)c1cccc(-c2cc3ccncc3cc2OCc2ccccc2)c1", "inhibition": 0.67}, {"smiles": "COC(=O)c1cncc(/C=C/c2c(C)cc(O)cc2C)c1", "inhibition": 4.09}, {"smiles": "COc1cc(Nc2nccc(-c3cnn4ncccc34)n2)cc(OC)c1", "inhibition": 15.8}]}, {"biological_target": "Ephrin type-A receptor 2 (Homo sapiens) (UniProt P29317)", "sequence (P29317 whole entry)": "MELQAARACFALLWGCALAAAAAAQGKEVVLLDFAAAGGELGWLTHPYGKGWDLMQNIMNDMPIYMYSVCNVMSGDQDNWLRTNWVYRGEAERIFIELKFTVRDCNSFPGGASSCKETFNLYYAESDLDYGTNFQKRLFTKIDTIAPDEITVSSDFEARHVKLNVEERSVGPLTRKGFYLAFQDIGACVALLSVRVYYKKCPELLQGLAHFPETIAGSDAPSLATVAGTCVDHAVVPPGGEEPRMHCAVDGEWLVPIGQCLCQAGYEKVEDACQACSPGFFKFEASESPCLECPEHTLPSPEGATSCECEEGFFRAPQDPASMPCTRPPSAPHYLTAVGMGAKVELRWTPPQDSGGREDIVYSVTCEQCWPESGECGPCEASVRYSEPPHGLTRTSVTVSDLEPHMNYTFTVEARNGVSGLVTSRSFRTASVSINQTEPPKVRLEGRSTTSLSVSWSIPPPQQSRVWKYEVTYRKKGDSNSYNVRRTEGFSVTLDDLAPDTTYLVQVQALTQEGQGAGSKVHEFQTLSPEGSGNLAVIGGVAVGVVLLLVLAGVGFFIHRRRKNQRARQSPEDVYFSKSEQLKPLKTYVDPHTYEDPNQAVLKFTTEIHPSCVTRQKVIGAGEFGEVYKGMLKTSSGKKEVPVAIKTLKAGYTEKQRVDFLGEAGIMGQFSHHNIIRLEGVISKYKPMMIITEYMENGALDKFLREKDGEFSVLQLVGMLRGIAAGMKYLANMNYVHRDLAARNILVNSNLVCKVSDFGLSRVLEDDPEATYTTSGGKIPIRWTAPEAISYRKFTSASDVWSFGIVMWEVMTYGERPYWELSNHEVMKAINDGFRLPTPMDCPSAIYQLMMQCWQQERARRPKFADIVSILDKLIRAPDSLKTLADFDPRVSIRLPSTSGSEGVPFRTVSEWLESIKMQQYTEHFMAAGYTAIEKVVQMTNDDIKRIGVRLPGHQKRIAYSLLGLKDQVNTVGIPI", "settings": "at 0.1 µM", "units": {"inhibition": "%"}, "values": [{"smiles": "C[C@@H](Oc1cc(-n2cnc3ccc(OCC4CCN(C)CC4)cc32)sc1C(N)=O)c1ccccc1C(F)(F)F", "inhibition": -3.67}, {"smiles": "Cc1cc(O)cc(C)c1/C=C/c1cncc(C(=O)N(C)C)c1", "inhibition": 2.13}, {"smiles": "c1ccc(Nc2ncc(-c3ccccc3)o2)cc1", "inhibition": 1.18}, {"smiles": "COc1ccc(-c2nn3ncccc3c2-c2ccnc(Nc3cccc(C(F)(F)F)c3)n2)cc1", "inhibition": 0.1}, {"smiles": "Cc1ccc(NC(=O)CC2CC2)cc1-c1ccc(C(=O)NCC2CC2)cc1", "inhibition": 0.66}, {"smiles": "COC(=O)c1ccc2c(c1)C(=Cc1cc(Br)c(O)c(Br)c1)C(=O)N2", "inhibition": 1.71}, {"smiles": "Cc1ccc2c(-c3ccnc(Nc4ccc5c(c4)OCCO5)n3)c(-c3ccc(C(F)(F)F)cc3)nn2n1", "inhibition": 2.03}, {"smiles": "COc1cc(/C=N/Nc2ncnc3c2cnn3C(C)C)ccc1O", "inhibition": 1.56}, {"smiles": "Nc1ccc(C#Cc2cncnc2Nc2ccc(OCc3cccc(F)c3)c(Cl)c2)cc1", "inhibition": 0.44}, {"smiles": "ON=C1CCc2cc(-c3nc(C4CCNCC4)[nH]c3-c3ccncc3)ccc21", "inhibition": 1.25}, {"smiles": "COc1cccc(-n2ncc3c(N/N=C/c4ccc(C)cc4)ncnc32)c1", "inhibition": 2.45}, {"smiles": "CCS(=O)(=O)c1ccc(OC)c(Nc2ncc(-c3cccc(OC)c3)o2)c1", "inhibition": 3.67}, {"smiles": "CC(C)c1ccc2c(c1)NC(=O)/C2=N/Nc1ccc(S(N)(=O)=O)cc1", "inhibition": -2}, {"smiles": "Cc1cc(Cl)cc2c1NC(=O)C2=NNc1ccc(S(N)(=O)=O)cc1", "inhibition": 1.34}, {"smiles": "CC(C)c1ccc(Nc2nccc(-c3cnn4ncccc34)n2)cc1", "inhibition": -0.98}, {"smiles": "N#Cc1cccc(Nc2nccc(-c3cnn4ncccc34)n2)c1", "inhibition": 2.26}, {"smiles": "Oc1cccc(-c2nc(-c3ccccc3)[nH]c2-c2ccncc2)c1", "inhibition": 1.93}, {"smiles": "CN1CCN(C(=O)c2ccc(NC(=O)Nc3ccc(N(C)c4ccnc(Nc5ccc(CS(C)(=O)=O)cc5)n4)cc3)cc2)CC1", "inhibition": 0.47}, {"smiles": "COC(=O)Nc1nc2cc(Oc3ccc(NC(=O)Nc4cccc(Br)c4)cc3)ccc2[nH]1", "inhibition": 28.1}, {"smiles": "COc1cccc(-n2ncc3c(N/N=C/c4ccc(S(C)(=O)=O)cc4)ncnc32)c1", "inhibition": -3.2}, {"smiles": "NS(=O)(=O)c1ccc(NC=C2C(=O)Nc3ccc4ncsc4c32)cc1", "inhibition": 2.13}, {"smiles": "CS(=O)(=O)CCNCc1nc(-c2ccc3ncnc(Nc4ccc(OCc5cccc(C(F)(F)F)c5)cc4)c3c2)cs1", "inhibition": 1.44}, {"smiles": "C[C@@H](Oc1cc(-n2cnc3ccc(OC[C@@H](O)CO)cc32)sc1C(N)=O)c1ccccc1Cl", "inhibition": -4.23}, {"smiles": "NS(=O)(=O)c1ccc(-c2cc3ccncc3cc2OCc2ccccc2)cc1", "inhibition": 0.69}, {"smiles": "NS(=O)(=O)c1ccc(Nc2cc(-c3cccc(O)c3)n[nH]2)cc1", "inhibition": 1.13}, {"smiles": "Cc1ccc(Nc2ccnc(Nc3cccc(C(N)=O)c3)n2)cc1O", "inhibition": 1.66}, {"smiles": "COc1cccc(-n2nc(C)c3c(N/N=C(\\C)c4ccncc4)ncnc32)c1", "inhibition": -1.68}, {"smiles": "CCn1c(-c2nonc2N)nc2ccc(F)cc21", "inhibition": 0.18}, {"smiles": "COc1cc2ncn(-c3cc(OCc4ccccc4S(C)(=O)=O)c(C#N)s3)c2cc1OC", "inhibition": 9.06}, {"smiles": "COc1cc2ncnc(Nc3ccc(C)c(O)c3)c2cc1OC", "inhibition": 2.35}, {"smiles": "NS(=O)(=O)c1cccc(-c2cc3ccncc3cc2OCc2ccccc2)c1", "inhibition": 1.97}, {"smiles": "COC(=O)c1cncc(/C=C/c2c(C)cc(O)cc2C)c1", "inhibition": 10.3}, {"smiles": "COc1cc(Nc2nccc(-c3cnn4ncccc34)n2)cc(OC)c1", "inhibition": 2.66}]}]}
